Only some compounds are listed: those with a hit (about 5% of all), similar ones and a draw of the others.
USP10 block = blocks human USP10 ubiquitin-rhodamine cleavage. purified USP10, Ub-rhodamine fluorescence, 60 min. AID 1645856. Q14694. actives 1.1% (n = 47,000). inhibition, % at 20 µM
USP8 inh = blocks human USP8 ubiquitin-rhodamine cleavage; P40818; purified USP8, Ub-rhodamine cleavage fluorescence, 30 min; inhibition, % at 20 µM; actives 4.2% (n = 47,000); AID 1645853
UCHL1 block = inhibitors of human UCHL1 deubiquitinase; P09936; purified UCHL1, Ub-rhodamine cleavage fluorescence; inhibition, % at 20 µM; actives 0.2% (n = 47,000); AID 1645859
USP7 inh = blocks human USP7 ubiquitin-rhodamine cleavage | purified USP7, Ub-rhodamine cleavage fluorescence | inhibition, % at 20 µM | actives 0.3% (n = 47,000) | AID 1645854
OTUD3 block = inhibitors of human OTUD3 deubiquitinase; Q5T2D3; purified OTUD3, Ub-rhodamine fluorescence, 2 h; inhibition, % at 25 µM; actives 0.7% (n = 47,000)
* = called active by the depositor. Cut-off read from the data, not from the text of the source: active = inhibition above about 30%; inactive = the rest.

SMILES	USP10 block	USP8 inh	UCHL1 block	USP7 inh	OTUD3 block
COc1ccc(CNC(=O)c2cccc(-c3cnc(N4CCCC4)nc3)c2)cc1	8	0	-2	0	-1
NS(=O)(=O)c1ccc(CCNC(=O)Cc2cc(-c3ccc(F)cc3F)on2)cc1	-4	40*	-2	-2	3
COc1ccc2[nH]cc(S(=O)(=O)c3ccc(C)c(F)c3)c(=O)c2c1	6	8	5	10	14
O=C(NCC(=O)N1CCC2(CC1)NCCc1[nH]cnc12)c1ccc(-c2ccccc2)cc1	-2	49*	0	0	3
COc1cccc(NC(=O)Cn2cnc3c(c(C)c(C)n3-c3ccccc3)c2=O)c1	13	20	6	3	0
COc1ccc(OC)c2c(C)cc(N3CC(C)CC(C)C3)nc12 (stereo not drawn)	15	98*	22	-33	30*
Nc1nc(SCC(=O)NC2CCCCC2)[nH]c(=O)c1NC(=O)c1ccco1	-2	-155	0	3	9
c1cnc(N2CCN(c3ncnc4c3oc3ccccc34)CC2)nc1	0	0	-1	-2	0
CC(=O)N1CCc2c(sc(NC(=O)C3CC3)c2C(N)=O)C1	-2	50*	-11	-13	-10
COc1ccccc1CNC(=O)CCn1c(=O)c2ccccc2n(Cc2cccc([N+](=O)[O-])c2)c1=O	5	-4	3	6	9
COc1ccc(-c2cnc([C@@H]3COCCN3C3CCN(C)CC3)[nH]2)cc1	-2	-1	2	-5	-3
COc1ccccc1NC(=O)COc1cc(C)nc(-c2ccc(C)cc2)n1	5	19	4	6	20
Cc1ccc(S(=O)(=O)N2CCCCC2)cc1NC(=O)c1cc2c(s1)CCC2	8	11	2	7	2
Cc1ccc(OCCCn2c(CNC(=O)c3ccco3)nc3ccccc32)cc1	-2	41*	5	-1	10
Cc1ccc(-c2c(C)noc2C)cc1S(=O)(=O)N1CCc2ccccc2C1	9	6	8	13	16
Cc1cc([N+](=O)[O-])nn1CCCC(=O)Nc1ccc2c(c1)OCO2	7	45*	7	2	8
Cc1cc(N2CCN(c3ncccn3)CC2)nc2ccc(NC(=O)c3ccncc3)cc12	-2	19	0	-2	-3
NS(=O)(=O)c1ccc(CCNC(=O)CSc2nc3ccccc3c(=O)n2Cc2ccc3c(c2)OCO3)cc1	27	53*	-1	6	12
CC(C)Cn1c(=O)c2nscc2n(CC(=O)Nc2ccccc2)c1=O	-9	63*	15	-42	13
Cc1ccccc1Nc1nc(-c2cnc(N3CCOCC3)nc2C)cc(=O)[nH]1	2	5	1	1	8
Cc1cccc(NC(=O)CSc2ncnc3c2sc2nc(N4CCOCC4)c4c(c23)CC(C)(C)OC4)c1	-3	0	1	7	12
O=C(Nc1cccc(Cl)c1)N1CCC(c2nc(-c3cccnc3)no2)CC1	1	-1	0	2	-7
COc1cc(C(C)=O)cc(OC)c1OC	-3	2	0	2	-1
O=c1c(O)c(-c2ccc(O)c(O)c2)oc2cc(O)cc(O)c12	17	18	34*	-8	95*
COc1cccc(CN2C(=O)c3cc4occc4n3CC2(C)C(=O)NC2CCCCCC2)c1 (stereo not drawn)	6	5	6	-57	-25
SMILES	USP10 block	USP8 inh	UCHL1 block	USP7 inh	OTUD3 block
COc1ccc(OC)c(NC(=O)Cn2c(=O)n(CC3CCC(C(=O)NCCc4ccccc4)CC3)c(=O)c3ccccc32)c1 (stereo not drawn)	29	22	0	9	93*
N#Cc1c(-c2ccccc2Cl)c2c([nH]c1=O)-c1ccccc1CC2	15	47*	6	4	-9
CCCn1c(=O)c2nscc2n(CC(=O)NCc2ccc(C)cc2)c1=O	2	8	-3	-1	4
O=C(Nc1nc2c(s1)CCC2)C1CCN(S(=O)(=O)c2ccc3c(c2)CCCC3)CC1	11	36*	4	-20	-11
CCc1nc(NC(=O)c2cnn(-c3ccc(F)cc3)c2)n[nH]1	8	5	5	3	0
COc1ccccc1CNC(=O)CCCCn1c(=O)c2ccccc2n(Cc2cc(=O)n3c(C)cccc3n2)c1=O	0	45*	7	-3	-18
COc1ccc(S(=O)(=O)N2CCOCC2)cc1NC(=O)C1Cc2ccccc2CN1C(=O)c1ccco1 (stereo not drawn)	-5	49*	-7	-11	-16
CCOc1ccc2c(c1)c(=O)c(C(=O)c1ccccc1)cn2CC(=O)Nc1ccc(Cl)cc1	47*	93*	6	30	-8
CCOC(=O)CSc1nc2nccnc2c(=O)n1Cc1ccccc1Cl	-2	-41	2	1	16
CCc1ccc(-n2ccc(=O)c(-c3nc(-c4cccc(F)c4)no3)n2)cc1	4	34*	-4	-15	3
COc1ccc(Cl)cc1NC(=O)Cn1c(=O)n(CCCCC(=O)NCCc2ccccc2)c(=O)c2ccccc21	43*	42*	0	2	14
CCOC(=O)c1cc(=O)c2ccc(OCC(=O)Nc3ccc4c(c3)OCCO4)cc2o1	7	65*	5	2	20
COc1ccccc1Nc1ncc(C(=O)NCc2ccc(F)cc2)c2ccccc12	7	71*	3	7	-2
O=C(CSc1n[nH]c2nc3ccccc3n12)Nc1ccc2c(c1)OCO2	10	30*	3	4	1
COc1ccc(NC(=O)Cn2c(=O)n(CCC(=O)NC3CCCC3)c(=O)c3ccccc32)cc1Cl	0	-5	1	-2	1
Cc1ccc(CNC(=O)CCc2c(C)nc3c(c(C)nn3-c3ccc(C)cc3)c2C)cc1	1	34*	6	5	24
CC(C)N1CCOC2(CCN(C(=O)c3ccnnc3)CC2)c2ccccc21	-2	-33	-1	3	-19
FC(F)(F)c1cccc(Nc2nc(-c3ccccn3)nc3ccccc23)c1	22	22	6	13	-4
Cc1nn(-c2ccc(F)cc2)c(C)c1S(=O)(=O)N1CCC(C(=O)N2CCCC2)CC1	0	17	0	0	9
Cc1ccc(C(=O)OCC(=O)N2CC(=O)Nc3ccccc32)cc1C	-9	-9	-5	-5	-19
N#Cc1cccc(S(=O)(=O)Nc2ccccc2Cc2ccccc2)c1	9	0	0	-7	0
CC(/C=C/C(=O)NO[C@@H]1O[C@H](CO)[C@@H](O)[C@H](O)[C@H]1O)=C\C(C)C(=O)c1ccc(N(C)C)cc1 (stereo partly drawn)	5	4	5	3	2
O=S(=O)(c1ccccc1)N1CCN(c2ccc(-c3cccnc3)nn2)CC1	1	-172	0	0	-7
COc1cccc(CN2COc3c(Cl)cc4c(C)c(C)c(=O)oc4c3C2)c1	-4	-14	-4	-4	-21
O=S(=O)(c1ccccc1)c1nnn2c1nc(NCc1ccc(Cl)cc1)c1ccccc12	8	2	0	7	10

Bioassay records from PubChem BioAssay.
